Screening results as filed in PubChem.
The list is not random: actives were taken first. Their share in the collection is about 0.92%.
APE1 inh = qHTS Assay for Inhibitors of the Human Apurinic/apyrimidinic Endonuclease 1 (APE1); DNA repair nuclease/redox regulator APEX1 (Homo sapiens), P27695; recombinant APE1, TAMRA/BHQ-2 abasic DNA cleavage fluorescence; Potency, µM (titrated, usually from 65.8 µM), for the others: at the highest dose activity change, negative = inhibition, most hits filed as inhibitors; actives 0.35% (n = 350,000);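 note: plate controls were vehicle for no effect and reference inhibitor for full effect; nearly all actives have a fitted effect of over 55% in size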
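Endonuclease cleavage of a quenched abasic-site DNA duplex (50 nM) by APE1 (0.75 nM) was tracked by TAMRA dequenching. Compounds were preincubated with enzyme 15 min at room temperature; data normalized to buffer-only and DMSO wells plus NSC13755 control.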
FEN1 inh = qHTS Assay for the Inhibitors of Human Flap endonuclease 1 (FEN1). AID 588795, 2011. Recombinant FEN1 flap cleavage, fluorescence, 15 min. Potency, µM (series often up to 114 µM), for the others: at the top dose activity change, negative = inhibition, usual class: inhibitors. actives 0.35% (n = 390,000); note: nearly all actives have a fitted effect of over 65% in size
Target sequence (P39748 whole entry, looked up): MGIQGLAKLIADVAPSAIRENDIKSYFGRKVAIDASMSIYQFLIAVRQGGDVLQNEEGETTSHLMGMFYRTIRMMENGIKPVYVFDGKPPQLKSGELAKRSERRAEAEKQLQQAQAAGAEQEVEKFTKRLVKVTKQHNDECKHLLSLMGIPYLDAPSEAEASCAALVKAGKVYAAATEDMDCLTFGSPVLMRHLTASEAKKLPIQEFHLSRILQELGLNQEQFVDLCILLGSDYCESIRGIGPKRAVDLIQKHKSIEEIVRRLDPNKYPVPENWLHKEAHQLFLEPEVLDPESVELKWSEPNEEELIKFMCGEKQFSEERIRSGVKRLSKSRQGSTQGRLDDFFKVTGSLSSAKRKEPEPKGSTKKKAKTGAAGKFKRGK
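Compounds are tested as a concentration series against 10 nM FEN1; after a 15 min room-temperature preincubation, 50 nM substrate starts cleavage, with plate reads at 0 and 15 min. Normalized responses are fitted by a Hill equation.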
RECQ1 inh = qHTS Assay for Inhibitors of RecQ-Like Dna Helicase 1 (RECQ1); Potency, µM (top dose mostly 57.3 µM), inactives show at the highest dose activity, negative = inhibition, hits mostly inhibitors; RECQ1 DNA unwinding, red fluorescence kinetic read; actives 0.54% (n = 240,000); ATP-dependent DNA helicase Q1 (Homo sapiens), P46063;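 note: plate controls were vehicle for no effect and no enzyme for full effect; nearly all actives have a fitted effect of over 30% in size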
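50 nM RECQ1T1 preincubated 15 min with compound in Tris pH 8.0 buffer with MgCl2, DTT, Tween-20 and 2.5 ug/ml poly(dI-dC); started with 200 nM TAMRA/BHQ-2 forked duplex and 2 mM ATP. Unwinding read as fluorescence (525/598 nm), two reads 2 h apart.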
TDP1 inh = qHTS Assay for Inhibitors of Tyrosyl-DNA Phosphodiesterase (TDP1); actives 0.28% (n = 350,000); Tyrosyl-DNA phosphodiesterase 1 (Homo sapiens), Q9NUW8; Potency, µM (doses to about 130 µM), for inactives: at the highest dose activity change, negative = inhibition, most hits filed as inhibitors; recombinant TDP1, AlphaScreen DNA substrate cleavage; AID 485290, 2010; note: nearly all actives have a fitted effect of over 40% in size
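Recombinant E. coli-expressed Tdp1 (1 nM) preincubated with compound 15 min at RT, then 5'-biotin/3'-phosphotyrosine-FITC DNA substrate (15 nM) added for 5 min. AlphaScreen beads (10 ug/ml) added, 10 min RT; tyrosine-FITC cleavage read as signal loss.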
BLM inh = qHTS Assay for Inhibitors of Bloom's syndrome helicase (BLM). RecQ-like DNA helicase BLM (Homo sapiens), P54132. recombinant BLM DNA unwinding, fluorescence dequenching. Potency, µM (top dose mostly 56.1 µM), for inactives: top-dose activity change, negative = inhibition, usual class: inhibitors. actives 0.2% (n = 350,000). AID 2528, 2010;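 note: plate controls were vehicle for no effect and no enzyme for full effect; nearly all actives have a fitted effect of over 35% in size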
Numbers without * were called inactive; [ ] = another dose, or the depositor's remark. Calls come from the whole dose curve; as a rule, active = well fitted curve in the direction sought with a large enough effect; inconclusive = small, poorly fitted or top-dose-only effect, or another doubt; inactive = no such curve, though single readings can be large; an effect the other way counts as inactive or inconclusive. Unless noted, % is set by controls: 0 for no effect and ±100 for the full control effect; potency is the fitted concentration of half-maximal effect.

Screening N=c1c(S(=O)(=O)c2ccccc2)cc2c(=O)n3ccccc3nc2n1Cc1ccco1 returned APE1 inh -1%, FEN1 inh -11%, RECQ1 inh -19%, TDP1 inh 1% and BLM inh 7.1µM*.
`Cc1ccc(CN2CCCn3nc(C(=O)NCc4cc(C)ccc4C)cc3C2=O)cc1` gave FEN1 inh -10%, TDP1 inh -4% and BLM inh -8%.
CC1(C)CC(=O)C(N=Nc2c(Cl)cc(Cl)cc2Cl)=C(O)C1 was read as APE1 inh 11%, FEN1 inh -10%, RECQ1 inh -6%, TDP1 inh 5% and BLM inh 1%.
Cc1c(Cc2ccccc2)c(=O)oc2c(O)c(O)ccc12 was read as APE1 inh 0%, FEN1 inh inconclusive, RECQ1 inh inactive, TDP1 inh 10% and BLM inh 13µM*.
`CC(=O)N=c1sc2nc3ccccc3nc2n1N(C(C)=O)C(C)=O` gave APE1 inh inconclusive, FEN1 inh 79µM*, RECQ1 inh inactive, TDP1 inh 2% and BLM inh -5%.
For CN(C)c1ccc(/C=C/c2ccnc3ccc4ccccc4c23)cc1 the results were FEN1 inh 11µM*.
For C#Cc1ccc([C@H]2C=C(C(=O)OCC=C)O[C@@H](OCC)[C@@H]2CCCO)cc1 the results were APE1 inh -2%, FEN1 inh -6%, RECQ1 inh 22µM*, TDP1 inh 1% and BLM inh -11%.
Cc1ccc2oc(-c3ccc(C)c(NC(=O)COc4ccccc4C)c3)nc2c1 was read as FEN1 inh 20%.
For COC(=O)c1cc(F)c(S(=O)(=O)N2CCN(S(=O)(=O)c3ccc4c(c3)OCCO4)CC2)cc1F the results were TDP1 inh 0%.
`CCS(=O)(=O)N1CCC(C(=O)NCCC(C)C)CC1` gave FEN1 inh -3%, TDP1 inh 8% and BLM inh 1%.
`CN(C)/[N+]([O-])=N/Oc1ccc([N+](=O)[O-])cc1C(F)(F)F` gave FEN1 inh -13%.
Screening COc1ccc(C(=O)c2ccsc2N)cc1 returned APE1 inh 21%, FEN1 inh -4% and BLM inh -3%.
Screening O=C(NCc1cccnc1)c1ccc(NS(=O)(=O)c2ccccc2)cc1 returned APE1 inh 20%, FEN1 inh -5%, TDP1 inh 3.5µM* and BLM inh -5%.
For O=C(CNc1cccc2ccccc12)N/N=C/C=C/c1ccco1 the results were APE1 inh -5%, FEN1 inh 3%, RECQ1 inh -6%, TDP1 inh 9% and BLM inh -11%.
Screening Cc1ccc(-c2nnc(Nc3cccc(C(F)(F)F)c3)c3ccccc23)cc1S(=O)(=O)N1CCOCC1 returned FEN1 inh -17%, TDP1 inh 12% and BLM inh -9%.
Screening CC[n+]1c(/C=C/c2ccc(OC)c(OC)c2)ccc2ccccc21 returned APE1 inh 2%, FEN1 inh -18% and BLM inh -8%.
`COc1ccc(/C=C/c2nccc3ccccc23)cc1OC` gave FEN1 inh -19%.
`O=C(CSc1nnc(SCc2ccccc2)s1)N/N=C/C=C/c1ccco1` gave APE1 inh 13µM*, FEN1 inh inconclusive, RECQ1 inh 22µM*, TDP1 inh -14% and BLM inh 25µM*.
For Cc1cc(N/N=C/c2ccc(O)cc2)nc(NS(=O)(=O)c2ccccc2)n1 the results were APE1 inh 10µM*, FEN1 inh -7%, RECQ1 inh -1%, TDP1 inh 16µM* and BLM inh 2%.
For CCOc1cc(/C=C2\SC(=O)N(CC(=O)Nc3ccccc3F)C2=O)cc([N+](=O)[O-])c1O the results were APE1 inh 6%, FEN1 inh 50µM*, RECQ1 inh -14%, TDP1 inh 7% and BLM inh -3%.
For CCN1CCN(c2cc(N3CCN(C(=O)c4ccco4)CC3)c3c4c(onc24)-c2ccccc2C3=O)CC1 the results were APE1 inh -23%, FEN1 inh inconclusive, TDP1 inh 9% and BLM inh -25%.
`CCSc1cc(N2CCCC2)nc(-c2ccc(C)cc2)n1` gave APE1 inh inconclusive, FEN1 inh 89µM*, RECQ1 inh -4%, TDP1 inh 5% and BLM inh -1%.
CC1(C)c2ccccc2N2CC(=O)N(CC(N)=O)C21C (configuration not stated) was read as APE1 inh inconclusive, FEN1 inh 79µM*, RECQ1 inh 32µM*, TDP1 inh 7% and BLM inh -13%.
Screening CCOc1ccc(NC(=O)c2ccc(NC(=O)c3ccc(NC(N)=O)cc3)cc2)cc1 returned APE1 inh 13µM*, FEN1 inh inconclusive and TDP1 inh 56µM*.
COc1cc(OC)c(/C=C/c2cc(/C=C/c3c(OC)cc(OC)cc3OC)[n+](C)c3ccccc23)c(OC)c1 was read as FEN1 inh 14µM*.
O=C(CCCN1C(=O)S/C(=C\C=C\c2ccccc2)C1=O)Nc1ccc(C(=O)O)cc1 was read as APE1 inh 7%, FEN1 inh -4%, TDP1 inh 35µM* and BLM inh -6%.
For CN(C)c1nc(-c2ccccc2)c2cnn(Cc3ccccc3)c2n1 the results were APE1 inh 8%, FEN1 inh -11%, RECQ1 inh -7%, TDP1 inh 16µM* and BLM inh -7%.
C=CCn1c(SCC#N)nc2ccc(Cl)cc2c1=O was read as FEN1 inh -10% and TDP1 inh 0%.
Screening Cc1ccc2ccc3cccc4ccc1c2c34 returned APE1 inh -6%, FEN1 inh 9%, RECQ1 inh -7% and TDP1 inh 56µM*.
`CCCN(CCC)C1=N/C(=C\c2ccco2)C(=O)N1c1ccccc1` gave APE1 inh -3%, FEN1 inh -8%, RECQ1 inh 28µM*, TDP1 inh 5% and BLM inh -11%.
Screening C(=C\c1ccnc2ccccc12)/c1ccc(N(Cc2ccccc2)Cc2ccccc2)cc1 returned FEN1 inh -4%.
`C=CCSC1=N/C(=C\c2cc(OCC)c(OC(C)=O)c([N+](=O)[O-])c2)C(=O)S1` gave APE1 inh inconclusive, FEN1 inh 56µM*, RECQ1 inh -3%, TDP1 inh -5% and BLM inh -4%.
CCNc1ncc2nc(-c3ccc(OC)cc3)c(=O)n(CCc3ccccc3)c2n1 was read as APE1 inh 12%, RECQ1 inh -12% and BLM inh 1%.
